Values joined by “and” are separate entries in the source; they are usually repeats but may differ in a detail not shown here. Identical values can stand only once. The whole screen tested about 400,000 compounds, of which about 2,100 (0.53%) were called active. Not shown: some 14% with an inconclusive outcome. The sample holds actives, similar compounds and a random draw of the others, so the mix is not that of the screen. How the calls were made is not given here.
molecular target: Ataxin-2 (Homo sapiens) (UniProt Q99700); assay: qHTS for Inhibitors of ATXN expression.; format: functional
Sequence (Q99700 whole entry): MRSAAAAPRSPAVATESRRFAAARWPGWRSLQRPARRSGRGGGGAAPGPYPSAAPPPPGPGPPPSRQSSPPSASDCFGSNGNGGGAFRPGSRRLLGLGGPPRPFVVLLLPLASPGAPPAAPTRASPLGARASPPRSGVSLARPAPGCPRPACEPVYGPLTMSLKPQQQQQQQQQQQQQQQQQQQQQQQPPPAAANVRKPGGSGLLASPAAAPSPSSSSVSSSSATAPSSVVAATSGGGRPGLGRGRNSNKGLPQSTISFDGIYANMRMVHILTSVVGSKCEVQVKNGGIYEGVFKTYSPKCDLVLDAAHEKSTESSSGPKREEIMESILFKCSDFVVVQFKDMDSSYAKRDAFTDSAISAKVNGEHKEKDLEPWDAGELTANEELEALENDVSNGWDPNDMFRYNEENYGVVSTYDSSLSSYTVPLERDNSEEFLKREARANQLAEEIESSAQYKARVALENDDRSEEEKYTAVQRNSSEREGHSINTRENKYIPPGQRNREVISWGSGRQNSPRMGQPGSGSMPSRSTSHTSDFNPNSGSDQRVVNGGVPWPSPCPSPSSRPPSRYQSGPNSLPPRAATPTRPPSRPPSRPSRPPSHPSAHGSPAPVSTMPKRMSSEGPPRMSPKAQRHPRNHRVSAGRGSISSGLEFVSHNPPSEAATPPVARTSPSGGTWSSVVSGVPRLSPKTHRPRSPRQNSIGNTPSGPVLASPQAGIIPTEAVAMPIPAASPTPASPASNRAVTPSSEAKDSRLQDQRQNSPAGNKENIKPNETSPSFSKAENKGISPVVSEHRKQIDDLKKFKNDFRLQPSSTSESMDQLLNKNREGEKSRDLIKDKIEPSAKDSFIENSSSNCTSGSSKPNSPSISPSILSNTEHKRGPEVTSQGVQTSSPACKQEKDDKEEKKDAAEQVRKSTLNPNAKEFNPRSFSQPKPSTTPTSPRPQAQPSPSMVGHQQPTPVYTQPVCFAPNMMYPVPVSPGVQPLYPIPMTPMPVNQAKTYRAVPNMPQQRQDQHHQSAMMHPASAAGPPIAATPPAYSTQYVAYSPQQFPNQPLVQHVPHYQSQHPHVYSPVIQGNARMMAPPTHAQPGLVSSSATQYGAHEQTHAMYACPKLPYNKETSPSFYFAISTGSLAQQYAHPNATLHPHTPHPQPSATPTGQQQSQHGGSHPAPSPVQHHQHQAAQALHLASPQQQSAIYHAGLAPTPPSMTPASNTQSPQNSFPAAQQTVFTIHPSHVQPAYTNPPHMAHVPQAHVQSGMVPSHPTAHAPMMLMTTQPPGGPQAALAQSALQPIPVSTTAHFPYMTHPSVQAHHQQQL

Structure (SMILES) | Potency
Cc1cc(C)c2c(N)c(C(=O)NN3CC(=O)N(c4cccc(Cl)c4)CC3=O)sc2n1 | inactive
CCN(C(=O)CSc1nc2n[nH]c(C)c2c(=N)n1-c1cccc(OC)c1)c1cccc(C)c1 | 22.4 µM (active)
Cc1ccc2[nH]c3ccccc3c(=O)c2c1 | inactive
Cc1ccsc1/C=C1\Oc2cc(O)ccc2C1=O | inactive
CCOC(=O)c1c(NC(C)=O)sc2c1CCC(/C=N/CCCN(CC)CC)=C2Sc1ccccc1 | 39.8 µM (active)
CN(C(=O)COC(=O)c1cccnc1O)C1CCCCC1 | inactive
O[C@@H]1[C@@H]2c3cc4c(cc3CN3CCC(=C[C@@H]1O)[C@H]23)OCO4 | 6.31 µM (active)
CCC(CC)COC(=O)C1=C(C)NC(=O)NC1c1ccc([N+](=O)[O-])cc1 (stereo not given) | inactive
Cc1nc2c(o1)C(=O)c1ccccc1C2=Nc1ccccc1 | 31.6 µM (active)
Cc1ccc(S(=O)(=O)N2CCN(CC(=O)N3CCCC3)CC2)c(C)c1 | inactive
CC(C)(C)c1ccc(-n2nc(C#N)c(Cl)cc2=O)cc1 | 15.8 µM (active)
CC(=O)c1cn(-c2ccc(Cl)cc2)c(=O)n(Cc2ccc(F)cc2)c1=O | inactive
CNC(=O)OCc1nc(SSC(C)(C)C)n(C)c1COC(=O)NC | 23.8 µM (active)
N=C(N)NS(=O)(=O)c1ccc(NC(=S)NC(=O)Cc2ccc(Cl)cc2)cc1 | inactive
O=C(NC1CCCCCC1)c1cc2c(=O)n3ccccc3nc2s1 | inactive
Cc1ccc2nc3c(cc(C(=O)NCC4CCCO4)c(=N)n3CC3CCCO3)c(=O)n2c1 (stereo not given) | inactive
COC(=O)C1=C(C)N(Cc2ccccc2)C(NCCc2c[nH]c3ccccc23)=N[C@H]1c1cccc(C(F)(F)F)c1 | 25.1 µM (active)
Cc1ccc(C)c(Nc2nc3nonc3nc2Nc2cccc(C)c2C)c1 | 10 µM (active)
O=C(Nc1cccnc1)Nc1cccc(F)c1 | inactive
CCc1cc(=O)oc2c(CN3CCN(C)CC3)c(O)c(Cl)cc12 | inactive
COc1cccc2cc(C(=O)C3=C(O)C(=O)N(CCN(C)C)C3c3ccc(Cl)cc3)oc12 (stereo not given) | inactive
O=C(C1CCCCC1)N1CCC(O)(c2ccc(Cl)cc2)CC1 | inactive
COCC1CCCN(Cc2cn(-c3ccccc3F)nc2-c2cc(C)sc2C)C1 (stereo not given) | inactive
COc1ccc(CNc2nc3ccccc3n2C)c(OC)c1 | inactive

Structure (SMILES) | Potency
Cc1ccc(Sc2ccc(NC(=O)CCl)cc2)c(C)c1 | 39.8 µM (active)
Cc1ccc(NC(=O)CN(C)C(=O)COC(=O)c2nccnc2N)cc1 | inactive
CCS(=O)(=O)N1Cc2ccccc2CC1C(=O)N(C)CC(=O)Nc1ccc(OC)cc1 (stereo not given) | inactive
CCOC(=O)c1c(NC(=O)C(C)Sc2c[nH]c3ccccc23)sc2c1CCC2 (stereo not given) | 3.16 µM (active)
N#Cc1c(C(F)(F)F)cc(-c2ccco2)nc1SCc1ccncc1 | inactive
Oc1ccc(/C=C/c2ccc3ccccc3n2)cc1 | inactive
COc1cccc(/C=N/NC(=O)c2cnn(-c3ccccc3)c2N)c1 | inactive
CCOC(=O)c1c(NC(=O)C(NCCN(C)C)c2ccccc2)sc2c1CCCC2 (stereo not given) | 39.8 µM (active)
O=C(CN1C(=O)NC2(CCc3ccccc32)C1=O)Nc1ccc(Br)cc1F (stereo not given) | inactive
COc1cccc(C2C3=C(O)CC(C)(C)CC3=Nc3cc(OC)c(OC)cc32)c1 (stereo not given) | inactive
CCCCCCCCCCOC(=O)Cn1c(COc2ccc(Cl)cc2)[n+](C)c2ccccc21 | 25.1 µM (active)
Clc1cccc(CNc2ccn3nc(-c4ccc(OCCN5CCOCC5)cc4)cc3n2)c1 | 28.2 µM (active)
O=C(O)c1ccc(COc2ccc3ccccc3c2/C=C2/NC(=O)N(Cc3ccc(F)cc3)C2=O)cc1 | inactive
Cc1ccc(NC(=O)Cc2ccc(Cl)cc2)nc1 | inactive
COc1ccc(-c2nc3ccc(C)cn3c2Cc2cccc(F)c2)cc1OC | 39.8 µM (active)
O=C(NC(Cc1ccccc1)C(=O)Oc1ccc2c(C(F)(F)F)cc(=O)oc2c1)OCc1ccccc1 (stereo not given) | inactive
O=C(O)c1ccccc1Nc1ccc([N+](=O)[O-])cc1 | inactive
CC(=O)c1c(COC(=O)c2ccc(C)cc2)nc2ccccc2[n+]1[O-] | inactive
COc1ccc(C(=O)CCN2CCc3cc(OC)c(OC)cc3C2)cc1 | 26.7 µM (active)
CC(=O)Nc1nc2n(n1)C(c1ccccc1)C=C(c1ccccc1)N2 (stereo not given) | inactive
Clc1ccc(C2=NN(c3ccccc3)C(c3ccco3)C2)cc1 (stereo not given) | inactive
Cc1ccc(C)c(-n2c(N)c(C#N)c3nc4ccccc4nc32)c1 | inactive
O=C(Cc1ccc(Br)cc1)N(Cc1ccccc1)c1ccccn1 | inactive
CCN(CC)CCCNC(=O)CSc1nc(C)cc(C)n1 | inactive

Structure (SMILES) | Potency
COc1ccc2nc3ccccc3[n+]([O-])c2c1 | inactive
COc1ccc(-c2c(C)c3ccc(O)c(CN4CCN(C)CC4)c3oc2=O)cc1OC | inactive
CC(=O)Nc1ccc(NC(=O)CSc2ccc3nnc(CCNC(=O)c4ccccc4)n3n2)cc1 | inactive
CC(=O)Nc1nnc(COc2ccc(Cl)cc2)s1 | inactive
COCc1cc(C)nc2sc(C(=O)Nc3cccc(OC)c3)c(N)c12 | inactive
COc1cccc(CN2CCNC(=O)C2CC(=O)NC2CCOCC2)c1OC (stereo not given) | inactive
CC(=O)c1cccc(Nc2nc(-c3ccccc3)nc3ccccc23)c1 | inactive
COc1ccc(CC(=O)NNC2=Nc3cccc4cccc2c34)cc1 | inactive
CC[C@H](CO)Oc1cc(NCc2cccc(N)c2)c2ncn(C(C)C)c2c1 | 31.6 µM (active)
O=C(CCl)N1N=C(c2ccco2)CC1c1cccs1 (stereo not given) | 17.8 µM (active)
CCCCC1CCC(C(=O)OC(C)C(=O)Nc2ccc(NC(C)=O)cc2)CC1 (stereo not given) | inactive
O=c1oc2c(CN3CCCCC3)c(O)ccc2cc1-c1nc2ccccc2[nH]1 | inactive
COc1cc(C(=O)Nc2ccn(C)n2)ccc1OC(F)F | inactive
CC/N=C1/S/C(=C/c2ccc(-c3ccc(F)cc3)o2)C(=O)N1CC | inactive
O=C(CCc1ccccc1)NCC1(c2ccccc2)CCCC1 | inactive
CC[C@@H]1Cc2cc(O)ccc2C2=C1c1ccc(O)cc1C[C@H]2CC | 39.8 µM (active) and 22.4 µM (active)
COc1cc(OC)cc(OC(=O)c2cccc(S(=O)(=O)N3CCN(C)CC3)c2)c1 | inactive
CCCCN(C)CC(O)Cn1cc(/C=C/C(=O)c2ccc(C)cc2)c2ccccc21 (stereo not given) | inactive
COc1ccccc1C=CC(=O)C=Cc1ccccc1OC | 16.8 µM (active)
C[C@@H]1CN([C@@H](C)CO)S(=O)(=O)c2ccc(C#Cc3cccc(F)c3)cc2O[C@H]1CN(C)S(=O)(=O)c1cn(C)cn1 | 39.8 µM (active)
COCCn1c(=N)c(C(=O)NCC2CCCO2)cc2c(=O)n3ccccc3nc21 (stereo not given) | inactive
COc1ccc(Cl)cc1NC(=O)COC(=O)c1ccc(C)o1 | inactive
CN(C)c1ccc(/C=N/NC(=O)c2ccccn2)cc1 | inactive
CCC(C)NC(=O)c1cc2c(=O)n3cccc(C)c3nc2s1 (stereo not given) | inactive

Structure (SMILES) | Potency
CCOc1cc(C(=O)NC2=NCCS2)cc(OCC)c1OCC | inactive
O=C(N/N=C\c1c(O)ccc2ccccc12)c1ccc(S(=O)(=O)N2CCCCC2)cc1 | inactive
O=C(COC(=O)c1cccnc1O)Nc1ccc(N2CCCCC2)cc1 | inactive
COC(=O)Cc1csc(N/C=C2/C(=O)N(c3cccc(C(F)(F)F)c3)C(=O)c3ccccc32)n1 | inactive
Cc1ccc(/C=N/NC(=O)c2cc3c(s2)CCCC3)o1 | inactive
CCCCOc1ccc(N(CC(=O)NCc2ccco2)C(=O)CCC(=O)Nc2nccs2)cc1 | inactive
CN(C(=O)c1cccc(NC(=O)Cc2ccc(NC(=O)C3CCCN(C(=O)CCc4ccccc4)C3)cc2)c1)C1CCCCC1 (stereo not given) | 17.8 µM (active)
O=C(O)c1cc(-c2ccc(-c3ccc(F)cc3)o2)nc2ccccc12 | inactive
COCC(C)n1c(SCc2ccc(C(=O)OC)cc2)nc2ccccc2c1=O (stereo not given) | inactive
Cc1cc(C(=O)N/N=C/c2cccnc2)c2ccccc2n1 | inactive
Cc1ccc(S(=O)(=O)N2CCN(C(S)=NCc3ccc4c(c3)OCO4)CC2)cc1 | inactive
CC(=O)c1cccc(NC(=O)CC2SC(N/N=C/c3ccccc3)=NC2=O)c1 (stereo not given) | inactive
Cc1csc(Nc2ccc(Cl)cc2)[n+]1-c1ccc(Cl)cc1 | inactive
Cc1c(NC(=O)COC(=O)/C=C/c2cccc(F)c2)c(=O)n(-c2ccccc2)n1C | inactive
Cn1c(=O)c([N+](=O)[O-])c(-n2ccnc2)c2ccccc21 | 23.8 µM (active)
c1ccc(-c2cn3nc4c(nc3n2)CCCC4)cc1 | inactive
COc1cccc(/C=C2/CCC(CN(C)C)C2=O)c1 (stereo not given) | 9.47 µM (active)
CCCCN(C)C(=O)c1ccc2c(c1)N(Cc1cccc(F)c1)C(=O)c1ccccc1S2 | 25.1 µM (active)
O=C1C=CC(c2c[nH]c3ccccc23)CC1 (stereo not given) | 35.5 µM (active)
COc1ccc(Cn2c(C(=O)O)c(CNCCc3cc(OC)ccc3OC)c3ccc(C)cc32)cc1 | 22.4 µM (active)
N#C/C(=C(/O)CCCl)c1ccccn1 | inactive
CC[n+]1c(/C=C2\SC(c3ccccc3C)=CN2C)sc2ccccc21 | inactive
CCC1CCCCN1Cc1nc2c(c(=O)n(C)c(=O)n2C)n1CCCc1ccccc1 (stereo not given) | inactive

Source: ChEMBL document CHEMBL1201862, “PubChem BioAssay data set” (2004)
